# Source: PubChem BioAssay (NCATS)
# Inconclusive results are not listed. Unmarked numbers belong to inactive results. The source made the active and inactive calls. Calls come from the whole dose curve; as a rule, active = well fitted cell-killing curve with a large enough effect; inconclusive = small, poorly fitted or top-dose-only effect, or effect the other way; inactive = no such curve, though single readings can be large or run the other way.
# Assay: Quantitative highthroughput screen to assess conditional lethalithy of SEM cells grown in RPMI1640 with dialyzed fetal bovine serum (RPMI+ds) (AID 1963884); note: nearly all actives have a fitted effect of over 35% in size
# Details: SEM B-ALL cells, RPMI+dialyzed FBS, CellTiter-Glo viability, 48 h; series mostly up to 45.8 µM; viability: at the top concentration
# Description: Assay Provider: Jason Cantor Ph.D.
# Department of Biochemistry
# University of Wisconsin-Madison, Madison, WI, USA
# Chemical screening studies have identified drug sensitivities across hundreds of cancer cell lines but most putative therapeutics fail to translate. Discovery and development of drug candidates in models that more accurately reflect nutrient levels in human blood is a major challenge. Here we performed high-throughput screens in conventional versus Human Plasma-Like Medium (HPLM) to identify compounds that were "missed" when screening using the artificial culture condition. Sets of conditional anticancer compounds spanned phases of clinical development and included non-oncology drugs were assessed. […] We also traced conditional phenotypes for several chemotherapeutics to availability of HPLM-specific metabolites and confirmed others for compounds whose reported targets are encoded by nonessential genes. Our findings establish generalizable strategies for exploiting conditional lethality in HPLM to reveal therapeutic candidates and mechanisms of action in cancer cells.
# Described herein are the results of each viability screens against three cell lines: NOMO1 (an acute myeloid leukemia cell line); P12-Ichikawa (a T-cell acute lymphoblastic leukemia); and SEM (a B-cell ALL). Each assay was screened using 3 different cell culture media: homemade human plasma-Like medium with 10% dialyzed fetal bovine serum (HPLM+ds); RPMI1640 with 10% untreated FBS and 5mM glucose (RPMI+s); and RPMI1640 with 10% dialyzed fetal bovine serum and 5 mM glucose (RPMI+ds).
# PROTOCOL TABLE (as described by Inglese J, Shamu CE and Guy RK. 2007)
# SEQUENCE No. (e.g., 1, 2, 3, etc.); […] (e.g., Cells, Incubation, Reagent, etc.); VALUE and DESCRIPTION.
# 1; Cells; 5 uL; white, solid bottom 1536-well Greiner assay plate.
# 2; Compounds; 23 nL; Kalypsis pin tool (Wako USA) equipped with a 1536-well pin head to transfer to the assay plates.
# 3; Incubation; 48 hours; 37C incubation.
# 4; Reagent; 3 uL; CellTiter Glo (Promega).
# 5; Incubation; 5 min, room temperature
# 6; Detection; Luminescence, Viewlux PerkinElmer.
# NOTES (numbers refer to Sequence numbers above)
# 1. Briefly, 5 ul of cell reagent was dispensed using a Multidrop Combi Dispenser. The NOMO1 and SEM cells were plated at 500 cells/well and the P12-Ichikawa line at 1000 cells/well.
# 2. After seeding the cells, 23 nL of MIPE 4.1 library compounds (in DMSO) were added to each plate using a Kalypsys 1536 Pintool dispenser. Bortezomib at final concentration of […] and DMSO were added to each plate as positive and negative controls respectively. For each screen, MIPE 4.1 compounds were added over an eleven-point concentration range […] in 3-fold dilutions.
# 3. Each plate was covered with a stainless steel gasketed lid to prevent evaporation and incubated for 48 hour at 37C, 95% relative humidity, and 5% CO2.
# 4-5. Three microliter CellTilter-GloTM luminescent substrate mix (Promega) reagent was added to the assay plate and incubated at room temperature for 5 min.
# 6. The luminescence signal was measured using a ViewLux (PerkinElmer) multiplate reader with a 2 second exposure time per plate. Data for each compound were normalized as percent viability such that measurements for DMSO and the empty well controls in each plate were defined as 100% and 0%, respectively.
# Potency is the fitted concentration of half-maximal effect.
SMILES,viability,Potency
Cc1ccccc1-n1c(Cn2ncc3c(N)ncnc32)nc2cccc(C)c2c1=O,103%,–
CC(=Cc1csc(C)n1)[C@@H]1C[C@H]2O[C@@H]2CCC[C@H](C)[C@@H](O)[C@@H](C)C(=O)C(C)(C)[C@@H](O)CC(=O)O1,18.3%,–
CO[C@H]1CCC(O[C@H]2C[C@H]([C@]3(C)CC[C@]4(C[C@H](O)[C@@H](C)[C@@H]([C@@H](C)C=C(C)C(=O)[C@H](C)C[C@H](C)C(=O)O)O4)O3)O[C@]3(O[C@@H]([C@H]4O[C@@](O)(CO)[C@H](C)C[C@H]4C)C[C@H]3C)[C@H]2C)O[C@H]1C (stereo not given in full),–,1320 nM (active)
C#CC1(O)CCC2C3CCC4=CC(=O)CCC4(C)C3CCC21C (stereo not given),108%,–
CC(=Cc1csc(C)n1)[C@@H]1C[C@H]2O[C@]2(C)CCC[C@H](C)[C@@H](O)[C@@H](C)C(=O)C(C)(C)[C@@H](O)CC(=O)O1,14.5%,–
O=C(O)c1nn(Cc2ccc(Cl)cc2Cl)c2ccccc12,71%,–
CC(N[C@H]1C[C@H]1c1ccccc1)c1ccc2c(c1)OCCO2 (stereo not given in full),87.5%,–
C[C@@H]1[C@H](O)[C@@H](C)C=CC=CCCC=CC=CC=CC=C[C@H](O[C@H]2O[C@@H](C)[C@H](O)[C@@H](N)[C@@H]2O)CC2O[C@](O)(C[C@@H](O)[C@H](O)CC[C@@H](O)C[C@@H](O)C[C@@H](O)CC(=O)O[C@H]1C)C[C@H](O)[C@H]2C(=O)O,105%,–
COc1cccc2c1[C@]13CCN(CC4CC4)[C@H](C2)[C@]1(OC)CCC(=O)C3,79.7%,–
O=C(NCC1CCOCC1)c1cnc(Nc2ccc(Cl)cc2Cl)nc1C(F)(F)F,87%,–
O=c1[nH]c2ccc(Cl)cc2c(N[C@@H]2CN3CCC2CC3)c1-c1nc2ccccc2[nH]1,–,66.2 nM (active)
CCNC(=O)CC1N=C(c2ccc(Cl)cc2)c2cc(OC)ccc2-n2c(C)nnc21 (stereo not given),–,23500 nM (active)
CC1=C(O)C(=O)C=C2C1=CC=C1[C@@]2(C)CC[C@@]2(C)[C@@H]3C[C@](C)(C(=O)O)CC[C@]3(C)CC[C@]12C,–,1870 nM (active)
CCN1C[C@]2(OC(=O)c3ccccc3NC(C)=O)CC[C@H](OC)[C@@]34[C@H]5CC6[C@@H](OC)C[C@](O)(C(C[C@@H]23)[C@@H]14)[C@@]5(O)[C@@H]6OC,89%,–
C=C(C)[C@H]1Cc2c(ccc3c2O[C@@H]2COc4cc(OC)c(OC)cc4[C@@H]2C3=O)O1,–,3720 nM (active)
COc1ccc2c(c1OC)CN1CCc3cc4c(cc3C1C2)OCO4 (stereo not given),–,469 nM (active)
C[C@]12CC[C@H]3[C@@H](CC[C@@]45O[C@H]4C(O)=C(C#N)C[C@]35C)[C@H]1CC[C@H]2O,–,16600 nM (active)
CCNC(=O)C[C@@H]1N=C(c2ccc(Cl)cc2)c2cc(OC)ccc2-n2c(C)nnc21,–,1050 nM (active)
COc1cc(C(=O)N2CC[C@@H](O)[C@@H](N)C2)cc2nc(-c3cc4ccccc4n3CC3CC3)n(C)c12,–,831 nM (active)
CC(C)c1cccc(C(C)C)c1O,92.7%,–

SMILES,viability,Potency
Cc1nc(-c2ccc(-c3ccc(C(=O)N4CCc5cc6c(cc54)C4(CCN(C)CC4)CO6)cc3)c(C)c2)no1,104%,–
CNCC(O)c1ccc(O)cc1 (stereo not given),78%,–
N[C@@H](Cc1ccc(N(CCCl)CCCl)cc1)C(=O)O,–,2960 nM (active)
O=P1(NCCCl)OCCCN1CCCl (stereo not given),–,20900 nM (active)
CC1(N2CCC(n3c([C@@H]4CCCNC4)nc4ccccc43)CC2)CCCCCCC1,79.4%,–
C[C@]12Cc3cn[nH]c3C[C@@H]1CC[C@@H]1[C@H]2CC[C@@]2(C)[C@H]1CC[C@]2(C)O,92.9%,–
CN1C(=O)CCS(=O)(=O)C1c1ccc(Cl)cc1 (stereo not given),91.7%,–
CNC(=O)c1ccc(N2C(=S)N(c3ccc(C#N)c(C(F)(F)F)c3)C(=O)C23CCC3)cc1F,110%,–
C[C@]12CCC(=O)C(O)=C1CC[C@@H]1[C@H]3CCC(=O)[C@@]3(C)CC[C@@H]12,97.1%,–
CCOc1ccccc1-n1c(C(C)N2CCN(C(=O)COc3ccc(Cl)cc3)CC2)nc2ccccc2c1=O (stereo not given),–,588 nM (active)
O=C(O)CNC(=O)c1c(O)c2ccccc2n(Cc2ccccc2)c1=O,104%,–
C=CCON=C(C[C@H]1O[C@@H]2O[C@]3(C)CC[C@@H]4[C@H](C)CC[C@@H]([C@H]1C)[C@@]24OO3)[C@H]1O[C@@H]2O[C@]3(C)CC[C@H]4[C@H](C)CC[C@@H]([C@@H]1C)[C@@]24OO3,–,935 nM (active)
C[C@]12CCC(=O)C=C1CC[C@@H]1[C@H]3CC[C@](C)(O)[C@@]3(C)CC[C@@H]12,99.8% [at 92.2 µM],–
Cc1cc(SCc2sc(-c3ccc(C(F)(F)F)c(F)c3)nc2C)ccc1OCC(=O)O,97.3%,–
CC[C@@]1(O)C(=O)OCc2c1cc1n(c2=O)Cc2cc3ccccc3nc2-1,–,26.4 nM (active)
NCC1(CC(=O)O)CCCCC1,87.5%,–
CN[C@@H]1Cc2cccc3[nH]c(=O)n(c23)C1,100%,–
CC(C)N[C@@H]1CCn2c(=O)[nH]c3cccc(c32)[C@@H]1O,96.3%,–
O=c1cccc2n1CC1CNC[C@H]2C1,97.5%,–
COc1ccc2c(c[n+](C)c3c4cc5c(cc4ccc23)OCO5)c1OC,–,9350 nM (active)
